Data published in PubChem BioAssay (NCATS).
Results filed as inconclusive are left out. Values without a mark were called inactive. Calls of active or inactive are those of the source. The call rests on the fitted dose curve; in most records, active means well fitted cell-killing curve with a large enough effect; inconclusive means small, poorly fitted or top-dose-only effect, or effect the other way; inactive means no such curve, though single readings can be large or run the other way.

How the values were obtained:
[1] = Viability qHTS for spleen associated tyrosine kinase inhibitor (SYKi) naive MV4-11 cells (AID 1963823); further: nearly all actives have a fitted effect of over 40% in size
Method in brief: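 qHTS, SYK inhibitor-naive MV4-11; 500 cells/well; 72 hr compound exposure, 37 C; CellTiter-Glo added, 10 min RT; luminescence read.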

[2] = Viability qHTS for spleen associated tyrosine kinase inhibitor (SYKi) drug resistant MV4-11 cells (AID 1963824); further: nearly all actives have a fitted effect of over 35% in size
Method in brief: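 SYK inhibitor-resistant MV4-11 AML cells, 500 per well, added to predispensed compounds and incubated 72 hr at 37 C, 5% CO2. Viability measured by CellTiter-Glo luminescence after 10 min at room temperature.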
Potency means the concentration at half of the fitted maximal effect.

## C/C(=C\CO)CC/C=C(\C)C(=O)O[C@H]1[C@H](OC2OC=C(C(=O)O)C3CCC(C)(O)C23)O[C@H](CO)[C@@H](O)[C@@H]1O (stereo partly drawn)
[1]
  Potency: inactive
[2]
  Potency: inactive

## C[C@@H]1O[C@@H](O[C@H]2[C@H](O[C@H]3[C@H](O[C@H]4CC[C@@]5(C)C(CC[C@]6(C)C5CC=C5[C@@H]7CC(C)(C)C[C@@H](O)[C@]7(C)CC[C@]56C)[C@@]4(C)CO)O[C@H](C(=O)O)[C@@H](O)[C@@H]3O)OC[C@H](O)[C@@H]2O)[C@H](O)[C@H](O)[C@H]1O (stereo partly drawn)
[1]
  viability (% of control): 76.2% [at 9.25 µM]
[2]
  viability, % of control: 84.4% [at 9.25 µM]

## C=C1CCC[C@]2(C)CC[C@@](O)(C(=C)C(=O)O)C[C@@H]12
[1]
  Potency: inactive
[2]
  Potency: inactive

## Cc1cc(-c2cc(O)ccc2Cl)cc2nnc(Nc3ccc(OCCN4CCCC4)cc3)nc12
[1]
  Potency: 1.84 µM (active)
[2]
  Potency: 1.84 µM (active)

## O=C(O)C[C@H]1CCC(=O)[C@@H]1C/C=C\CCO
[1]
  Potency: inactive
[2]
  Potency: inactive

## C=C(C)C(=O)O[C@H]1[C@H]2C(=C)C(=O)O[C@@H]2C[C@@H](C)[C@@H]2O[C@@H]2C(=O)[C@](C)(O)[C@@H]1OC(C)=O
[1]
  Potency: 2 µM (active)
[2]
  Potency: 1.59 µM (active)

## C[C@H]1[C@H](C)CC[C@]2(C(=O)OC3OC(CO)C(O)C(O)C3O)CC[C@]3(C(=O)O)C(=CCC4[C@@]5(C)CC[C@H](O[C@@H]6O[C@@H](C)[C@H](OC7OC(CO)C(O)C(O)C7O)[C@@H](O)[C@H]6O)C(C)(C)C5CC[C@]43C)[C@H]12 (stereo partly drawn)
[1]
  viability (% of control): 80.8% [at 9.25 µM]
[2]
  viability, % of control: 108% [at 9.25 µM]

## CN(C)CCOc1cc(NS(=O)(=O)c2c(Cl)cc(C(F)(F)F)cc2Cl)ccc1Cl
[1]
  Potency: inactive
[2]
  Potency: inactive

## Fc1ccc(C2CCNC[C@H]2COc2ccc3c(c2)OCO3)cc1 (stereo partly drawn)
[1]
  Potency: 16.4 µM (active)
[2]
  Potency: 9.2 µM (active)

## C/C(=N\N=C(N)N)c1ccc(NC(=O)Nc2ccc(/C(C)=N/N=C(N)N)cc2)cc1
[1]
  Potency: 2.06 µM (active)
[2]
  Potency: 0.731 µM (active)

## Cc1cc(C(=O)Nc2cccc(C(=O)Nc3cccc(C(F)(F)F)c3)c2)on1
[1]
  Potency: inactive
[2]
  Potency: inactive

## COc1ccc2c(c1)OC[C@]1(O)c3cc4c(cc3O[C@H]21)OCO4
[1]
  Potency: inactive
[2]
  Potency: inactive

## CN[C@@H]1[C@@H](O)[C@@H](O[C@@H]2[C@@H](O)[C@H](O[C@H]3O[C@@H]([C@@H](C)NC)CC[C@H]3N)[C@@H](N)C[C@H]2N)OC[C@]1(C)O
[1]
  Potency: inactive
[2]
  Potency: inactive

## C[C@@H]1O[C@@H](O[C@H]2[C@H](O[C@H]3[C@H](O[C@H]4CC[C@@]5(C=O)C(CC[C@]6(C)C5CC=C5C7CC(C)(C)C[C@@H](O)[C@]7(C)CC[C@]56C)C4(C)C)O[C@H](C(=O)O)[C@@H](O)[C@@H]3O)OC[C@@H](O)[C@@H]2O)[C@H](O)[C@H](O)[C@H]1O (stereo partly drawn)
[1]
  viability (% of control): 85.7% [at 9.25 µM]
[2]
  viability, % of control: 103% [at 9.25 µM]

## CC(C)(O)[C@H]1CC[C@@](C)([C@H]2[C@@H](O)C[C@@]3(C)[C@@H]4C[C@H](O[C@@H]5O[C@H](CO)[C@@H](O)[C@H](O)[C@H]5O)[C@H]5C(C)(C)[C@@H](O[C@@H]6OC[C@@H](O)[C@H](O)[C@H]6O)CC[C@@]56C[C@@]46CC[C@]23C)O1
[1]
  Potency: inactive
[2]
  Potency: inactive

## OC[C@H]1O[C@@H](OCCc2ccccc2)[C@H](O[C@@H]2OC[C@@H](O)[C@H](O)[C@H]2O)[C@@H](O)[C@@H]1O
[1]
  Potency: inactive
[2]
  Potency: inactive

## CC1OC(O[C@@H]2[C@H](O)[C@@H](OC3OC(CO)C(O)C(O)C3O)[C@H](OC(=O)[C@]34CCC(C)(C)C[C@H]3C3=CCC5[C@@]6(C)CC[C@H](O[C@@H]7O[C@H](C(=O)O)[C@@H](O)[C@H](O[C@@H]8OC[C@@H](O)[C@H](O)[C@H]8O)[C@H]7O[C@@H]7O[C@H](CO)[C@H](O)[C@H](O)[C@H]7O)[C@@](C)(C=O)C6CC[C@@]5(C)[C@]3(C)C[C@H]4O)O[C@@H]2C)C(O)C(O)C1OC1OCC(O)C(O)C1O (stereo partly drawn)
[1]
  viability (% of control): 87.4% [at 4.97 µM]
[2]
  viability, % of control: 89.9% [at 4.97 µM]

## C=C(C)C(=O)O[C@H]1C[C@@](C)(OC(C)=O)[C@@]2(O)CC[C@@](C)(O)[C@H](OC(C)=O)[C@@]23OC(=O)C(COC)=C13
[1]
  Potency: 8.93 µM (active)
[2]
  Potency: 11.2 µM (active)

## C[C@H](NC(=O)C(C)(C)Oc1ccc(C(F)(F)F)cn1)[C@@H](Cc1ccc(Cl)cc1)c1cccc(C#N)c1
[1]
  Potency: 13 µM (active)
[2]
  Potency: 9.2 µM (active)
